# According to PubChem BioAssay (NCI):
# About 79,000 compounds went through this panel and 15% of them were active in at least one assay; those are over-represented in the sample as a whole. A number with no mark means an inactive call. Active and inactive are the calls of the source. Rule as the data show it: active = growth inhibition above about 70%; inactive = the rest.
# Experiments:
# [1] = NCI Yeast Anticancer Drug Screen. Data for the wt2 strain (AID 169);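 also: 0% = growth of vehicle-treated yeast cultures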; conditions: S. cerevisiae wt2 strain growth inhibition, stronger effect = higher value
# Outline: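 Against vehicle-treated controls, the growth of yeast exposed to each compound was compared, and the inhibition was recorded.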
# [2] = NCI Yeast Anticancer Drug Screen. Data for the mlh1 strain (AID 171);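 also: 0% = growth of vehicle-treated control cultures of the same strain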; conditions: S. cerevisiae mlh1 strain growth inhibition, stronger effect = higher value
# Outline: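 Measured: yeast growth. Reference: vehicle-treated controls. Organism: strain with a defined alteration affecting DNA damage repair or cell cycle control, treated with compound.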
# [3] = NCI Yeast Anticancer Drug Screen. Data for the sgs1 strain (AID 173);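 also: 0% = growth of vehicle-only control cultures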; conditions: S. cerevisiae sgs1 mutant, stronger effect = higher value
# Outline: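 Each compound was added to cultures of the altered yeast strain. Growth was recorded, and inhibition was derived by comparison with vehicle controls.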
# [4] = NCI Yeast Anticancer Drug Screen. Data for the mlh1 rad18 strain (AID 175); conditions: S. cerevisiae mlh1 rad18 strain growth inhibition, stronger effect = higher value
# Outline: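 Genetically defined yeast (DNA repair-deficient) exposed to compounds; growth inhibition determined relative to vehicle.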
# [5] = NCI Yeast Anticancer Drug Screen. Data for the rad18 strain (AID 177); conditions: S. cerevisiae rad18 mutant growth inhibition, stronger effect = higher value
# Outline: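 Vehicle-treated cultures served as the baseline for scoring compound-induced growth inhibition in DNA-repair-mutant yeast.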
# [6] = NCI Yeast Anticancer Drug Screen. Data for the rad52 strain (AID 147);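 also: 0% = growth of vehicle-treated control cultures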; conditions: S. cerevisiae rad52 mutant growth inhibition, stronger effect = higher value
# Outline: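 The repair-mutant yeast strain was incubated with compounds, then growth was read and inhibition derived relative to vehicle.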
# [7] = NCI Yeast Anticancer Drug Screen. Data for the wt1 strain (AID 149);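 also: 0% = growth of vehicle-treated wt1 cultures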; conditions: S. cerevisiae wt1 strain (SPY 50644) growth inhibition, stronger effect = higher value
# Outline: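 wt1 yeast, compound-treated; % growth inhibition vs vehicle control.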
# [8] = NCI Yeast Anticancer Drug Screen. Data for the rad50EPP+ strain (AID 151);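 also: 0% = growth of vehicle-treated control cultures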; conditions: S. cerevisiae rad50 mutant strain, stronger effect = higher value
# Outline: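 Vehicle-normalised growth inhibition; rad50EPP+ yeast strain, altered in DNA damage repair, compound-treated.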
# [9] = NCI Yeast Anticancer Drug Screen. Data for the mgt1 strain (AID 153); conditions: S. cerevisiae mgt1 mutant growth inhibition, stronger effect = higher value
# Outline: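 Vehicle-normalized growth inhibition is determined in mgt1 yeast, a strain selected for a defined alteration in DNA repair or cell cycle control.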
# [10] = NCI Yeast Anticancer Drug Screen. Data for the rad50 strain (AID 155);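 also: 0% = growth of vehicle-only cultures of the same strain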; conditions: S. cerevisiae rad50 strain growth inhibition, stronger effect = higher value
# Outline: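 Genetically altered yeast (DNA repair pathway); compound treatment; growth inhibition vs vehicle ctrl.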
# [11] = NCI Yeast Anticancer Drug Screen. Data for the mec2-1 strain (AID 157); conditions: S. cerevisiae mec2-1 strain, stronger effect = higher value
# Outline: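 Mutant yeast (mec2-1) grown with compound; growth inhibition relative to vehicle control reported.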
# [12] = NCI Yeast Anticancer Drug Screen. Data for the rad14 strain (AID 159);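 also: 0% = growth of vehicle-treated control cultures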; conditions: S. cerevisiae rad14 strain growth inhibition, stronger effect = higher value
# Outline: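 Test compounds were applied to a repair-deficient yeast strain. Its growth was then compared with that of cultures given vehicle alone, and inhibition was expressed relative to those controls.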
# [13] = NCI Yeast Anticancer Drug Screen. Data for the sgs1 mgt1 strain (AID 161);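 also: 0% = growth of cultures given vehicle only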; conditions: S. cerevisiae sgs1 mgt1 strain, stronger effect = higher value
# Outline: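 Yeast cells carrying a defined DNA-repair defect were exposed to test compounds. Growth inhibition was measured relative to vehicle-treated controls.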
# [14] = NCI Yeast Anticancer Drug Screen. Data for the CLN2oe strain (AID 163);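 also: 0% = growth of vehicle-only control cultures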; conditions: S. cerevisiae CLN2oe strain, stronger effect = higher value
# Outline: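 Compounds are applied to yeast harbouring a defined cell-cycle control change; reduced growth compared with vehicle-treated controls gives the value.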
# [15] = NCI Yeast Anticancer Drug Screen. Data for the cln2 rad14 strain (AID 165);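 also: 0% = growth equal to vehicle treated cultures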; conditions: S. cerevisiae cln2 rad14 strain, stronger effect = higher value
# Outline: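 Readout is yeast growth inhibition versus vehicle-treated controls, using a strain with cln2 and rad14 alterations exposed to compound.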
# [16] = NCI Yeast Anticancer Drug Screen. Data for the bub3 strain (AID 167); conditions: S. cerevisiae bub3 mutant strain, stronger effect = higher value
# Outline: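 Yeast carrying a defined mutation is treated with each compound, and growth is compared with that of vehicle-exposed cells to give inhibition.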
# [17] = at 5.0 µM (retest, dose inferred, filed as 0.5)
# [18] = at 50.0 µM (retest, dose inferred, filed as 5.0)
compound,measurement,setting,value
CCN(CC)CCBr,growth inhibition,[1]; at 1.2 µM,-1%
same,growth inhibition,[1]; at 3.7 µM,6%
same,growth inhibition,[1]; at 11.0 µM,0%
same,growth inhibition,[1]; at 33.0 µM,-3%
same,growth inhibition,[1]; at 100.0 µM,-3%
same,growth inhibition,[2]; at 1.2 µM,-1%
same,growth inhibition,[2]; at 3.7 µM,-1%
same,growth inhibition,[2]; at 11.0 µM,-1%
same,growth inhibition,[2]; at 33.0 µM,-2%
same,growth inhibition,[2]; at 100.0 µM,-1%
same,growth inhibition,[3]; at 1.2 µM,0%
same,growth inhibition,[3]; at 3.7 µM,4%
same,growth inhibition,[3]; at 11.0 µM,15%
same,growth inhibition,[3]; at 33.0 µM,42%
same,growth inhibition,[3]; at 100.0 µM,73% (active)
same,growth inhibition,[4]; [17],5%
same,growth inhibition,[4]; [18],15%
same,growth inhibition,[4]; at 50.0 µM,19.9%
same,growth inhibition,[5]; at 1.2 µM,17%
same,growth inhibition,[5]; at 3.7 µM,54%
same,growth inhibition,[5]; at 11.0 µM,86% (active)
same,growth inhibition,[5]; at 33.0 µM,92% (active)
same,growth inhibition,[5]; at 100.0 µM,96% (active)
COC(=O)C1c2cc3c(c(O)c2C(O)CC1(C)O)C(=O)c1c(O)cc2c(c1C3=O)OC1OC2(C)C(O)C(N(C)C)C1O (stereo unspecified),growth inhibition,[6]; at 1.2 µM,0%
same,growth inhibition,[6]; at 3.7 µM,16%
same,growth inhibition,[6]; at 11.0 µM,50%
same,growth inhibition,[6]; at 33.0 µM,85% (active)
same,growth inhibition,[6]; at 100.0 µM,93% (active)
same,growth inhibition,[7]; at 1.2 µM,2%
same,growth inhibition,[7]; at 3.7 µM,1%
same,growth inhibition,[7]; at 11.0 µM,17%
same,growth inhibition,[7]; at 33.0 µM,34%
same,growth inhibition,[7]; at 100.0 µM,75% (active)
same,growth inhibition,[8]; at 1.2 µM,-1%
same,growth inhibition,[8]; at 3.7 µM,18%
same,growth inhibition,[8]; at 11.0 µM,39%
same,growth inhibition,[8]; at 33.0 µM,61%
same,growth inhibition,[8]; at 100.0 µM,65%
same,growth inhibition,[9]; at 1.2 µM,-7%
same,growth inhibition,[9]; at 3.7 µM,9%
same,growth inhibition,[9]; at 11.0 µM,14%
same,growth inhibition,[9]; at 33.0 µM,52%
same,growth inhibition,[9]; at 100.0 µM,95% (active)
same,growth inhibition,[10]; at 1.2 µM,1%
same,growth inhibition,[10]; at 3.7 µM,37%
same,growth inhibition,[10]; [17],24%
same,growth inhibition,[10]; at 11.0 µM,86% (active)
same,growth inhibition,[10]; at 33.0 µM,94% (active)
same,growth inhibition,[10]; [18],64%
same,growth inhibition,[10]; at 50.0 µM,98% (active)
same,growth inhibition,[10]; at 100.0 µM,93% (active)
same,growth inhibition,[11]; at 1.2 µM,-3%
same,growth inhibition,[11]; at 3.7 µM,3%
same,growth inhibition,[11]; [17],12%
same,growth inhibition,[11]; at 11.0 µM,37%
same,growth inhibition,[11]; at 33.0 µM,96% (active)
same,growth inhibition,[11]; [18],92% (active)
same,growth inhibition,[11]; at 50.0 µM,95.3% (active)
same,growth inhibition,[11]; at 100.0 µM,94% (active)
same,growth inhibition,[12]; at 1.2 µM,0%
same,growth inhibition,[12]; at 3.7 µM,16%
same,growth inhibition,[12]; at 11.0 µM,79% (active)
same,growth inhibition,[12]; at 33.0 µM,97% (active)
same,growth inhibition,[12]; at 100.0 µM,92% (active)
same,growth inhibition,[13]; [17],-3%
same,growth inhibition,[13]; [18],15%
same,growth inhibition,[13]; at 50.0 µM,98% (active)
same,growth inhibition,[14]; at 1.2 µM,-7%
same,growth inhibition,[14]; at 3.7 µM,1%
same,growth inhibition,[14]; at 11.0 µM,31%
same,growth inhibition,[14]; at 33.0 µM,73% (active)
same,growth inhibition,[14]; at 100.0 µM,89% (active)
same,growth inhibition,[15]; [17],27%
same,growth inhibition,[15]; [18],85% (active)
same,growth inhibition,[15]; at 50.0 µM,78.2% (active)
same,growth inhibition,[16]; at 1.2 µM,-4%
same,growth inhibition,[16]; at 3.7 µM,3%
same,growth inhibition,[16]; [17],-26%
same,growth inhibition,[16]; at 11.0 µM,55%
same,growth inhibition,[16]; at 33.0 µM,95% (active)
same,growth inhibition,[16]; [18],97% (active)
same,growth inhibition,[16]; at 50.0 µM,90.9% (active)
same,growth inhibition,[16]; at 100.0 µM,93% (active)
same,growth inhibition,[1]; at 1.2 µM,0%
same,growth inhibition,[1]; at 3.7 µM,5%
same,growth inhibition,[1]; at 11.0 µM,28%
same,growth inhibition,[1]; at 33.0 µM,80% (active)
same,growth inhibition,[1]; at 100.0 µM,93% (active)
same,growth inhibition,[2]; at 1.2 µM,-4%
same,growth inhibition,[2]; at 3.7 µM,18%
same,growth inhibition,[2]; at 11.0 µM,70% (active)
same,growth inhibition,[2]; at 33.0 µM,96% (active)
same,growth inhibition,[2]; at 100.0 µM,94% (active)
same,growth inhibition,[3]; at 1.2 µM,-1%
same,growth inhibition,[3]; at 3.7 µM,9%
same,growth inhibition,[3]; at 11.0 µM,40%
same,growth inhibition,[3]; at 33.0 µM,71% (active)
same,growth inhibition,[3]; at 100.0 µM,87% (active)
same,growth inhibition,[4]; [17],9%
same,growth inhibition,[4]; [18],98% (active)
same,growth inhibition,[4]; at 50.0 µM,95.2% (active)
same,growth inhibition,[5]; at 1.2 µM,1%
same,growth inhibition,[5]; at 3.7 µM,13%
same,growth inhibition,[5]; at 11.0 µM,75% (active)
same,growth inhibition,[5]; at 33.0 µM,94% (active)
same,growth inhibition,[5]; at 100.0 µM,91% (active)
